Measured values reported in PubChem BioAssay AID1159580 (chemical genetic matrix, 2015).
“And” between values parts separate entries of the source, which are not always exact repeats. Equal values may be shown once. The campaign covered roughly 5,500 compounds. About 2,000 (36%) were called active. Inconclusive results (about 18%) are left out. Cut-off read from the data, not from the text of the source: active = normalized growth mostly below about 0.91 (no sharp cut-off); inconclusive = no clear call, values can overlap the other calls; inactive = mostly above about 0.92. This is one part of the list.

Test: chemical genetic growth profiling, strain panel (AID 1159580);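 note: tested at 20 µM; growth read once vehicle control cultures reached saturation at 30 °C; 1 = growth at the plate median or of vehicle wells; lower values mean less growth of the strain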
Conditions: S. cerevisiae deletion strains, growth OD
[1] = locus YAL013W, strain DEP1, stronger effect = lower value
[2] = locus YBR229C, strain ROT2, stronger effect = lower value
[3] = locus YDL101C, strain DUN1, stronger effect = lower value
[4] = locus YDR150W, strain NUM1, stronger effect = lower value
[5] = locus YEL061C, strain CIN8, stronger effect = lower value
[6] = locus YGR078C, strain PAC10, stronger effect = lower value
[7] = locus YHR030C, strain SLT2, stronger effect = lower value
[8] = locus YHR087W, strain rtc3, stronger effect = lower value
[9] = locus YJR043C, strain POL32, stronger effect = lower value
[10] = locus YJR075W, strain HOC1, stronger effect = lower value
[11] = locus YLR039C, strain RIC1, stronger effect = lower value
[12] = locus YLR058C, strain SHM2 (second series), stronger effect = lower value
[13] = locus YLR085C, strain ARP6, stronger effect = lower value
[14] = locus YLR262C, strain YPT6, stronger effect = lower value
[15] = locus YML094W, strain GIM5, stronger effect = lower value
[16] = locus YMR219W, strain ESC1, stronger effect = lower value
[17] = locus YMR263W, strain SAP30, stronger effect = lower value
[18] = locus YNL153C, strain GIM3, stronger effect = lower value
[19] = locus YNL298W, strain CLA4 (second series), stronger effect = lower value
[20] = locus YNL322C, strain KRE1, stronger effect = lower value
[21] = locus YNR030W, strain Alg12, stronger effect = lower value
[22] = locus YOL006C, strain TOP1, stronger effect = lower value
[23] = locus YPL055C, strain LGE1, stronger effect = lower value
[24] = locus YPL241C, strain CIN2, stronger effect = lower value
[25] = locus YPR135W, strain CTF4, stronger effect = lower value
[26] = locus YHR079C, strain IRE1, stronger effect = lower value
[27] = locus YJL095W, strain BCK1, stronger effect = lower value
[28] = locus YJR066W, strain TOR1, stronger effect = lower value
[29] = locus YLR113W, strain HOG1, stronger effect = lower value
[30] = locus YNL183C, strain NPR1, stronger effect = lower value
[31] = locus YOR231W, strain MKK1, stronger effect = lower value
[32] = locus YPL256C, strain CLN2, stronger effect = lower value
[33] = locus YAR019C, strain CDC15, stronger effect = lower value
[34] = locus YBL105C, strain PKC1, stronger effect = lower value
[35] = locus YBR135W, strain CKS1, stronger effect = lower value
[36] = locus YBR136W, strain MEC1, stronger effect = lower value
[37] = locus YBR160W, strain CDC28, stronger effect = lower value
[38] = locus YDL017W, strain CDC7, stronger effect = lower value
[39] = locus YDL028C, strain MPS1, stronger effect = lower value
[40] = locus YDL108W, strain KIN28, stronger effect = lower value
[41] = locus YDL132W, strain cdc53, stronger effect = lower value
[42] = locus YDL214C, strain PRR2, stronger effect = lower value
[43] = locus YDR052C, strain DBF4, stronger effect = lower value
[44] = locus YDR054C, strain cdc34, stronger effect = lower value
[45] = locus YDR226W, strain ADK1, stronger effect = lower value
[46] = locus YDR477W, strain SNF1, stronger effect = lower value
[47] = locus YER123W, strain YCK3, stronger effect = lower value
[48] = locus YER133W, strain GLC7, stronger effect = lower value
[49] = locus YFL009W, strain cdc4, stronger effect = lower value
[50] = locus YFL029C, strain CAK1, stronger effect = lower value
[51] = locus YFR003C, strain YPI1, stronger effect = lower value
[52] = locus YFR019W, strain FAB1, stronger effect = lower value
[53] = locus YFR028C, strain CDC14, stronger effect = lower value
[54] = locus YGR040W, strain KSS1, stronger effect = lower value
[55] = locus YGR052W, strain FMP48, stronger effect = lower value
[56] = locus YGR092W, strain DBF2, stronger effect = lower value
[57] = locus YHR082C, strain KSP1, stronger effect = lower value
[58] = locus YHR205W, strain SCH9, stronger effect = lower value
[59] = locus YIL147C, strain SLN1, stronger effect = lower value
[60] = locus YJL128C, strain PBS2, stronger effect = lower value
[61] = locus YJL157C, strain FAR1, stronger effect = lower value
[62] = locus YJR016C, strain ILV3, stronger effect = lower value
[63] = locus YJR066W, strain TOR1 (second series), stronger effect = lower value
[64] = locus YKL048C, strain ELM1, stronger effect = lower value
[65] = locus YKL067W, strain YNK1, stronger effect = lower value
[66] = locus YKL101W, strain HSL1, stronger effect = lower value
[67] = locus YKL193C, strain SDS22, stronger effect = lower value
[68] = locus YKL203C, strain TOR2, stronger effect = lower value
[69] = locus YLR133W, strain CKI1, stronger effect = lower value
[70] = locus YLR403W, strain SFP1, stronger effect = lower value
[71] = locus YML070W, strain DAK1, stronger effect = lower value
[72] = locus YMR001C, strain CDC5, stronger effect = lower value
[73] = locus YMR205C, strain PFK2 (second series), stronger effect = lower value
[74] = locus YMR277W, strain FCP1, stronger effect = lower value
[75] = locus YNL006W, strain LST8, stronger effect = lower value
[76] = locus YNL020C, strain ARK1, stronger effect = lower value
[77] = locus YNL161W, strain CBK1, stronger effect = lower value
[78] = locus YNL207W, strain RIO2, stronger effect = lower value
[79] = locus YNL222W, strain SSU72, stronger effect = lower value
[80] = locus YNL307C, strain MCK1 (second series), stronger effect = lower value
[81] = locus YOL078W, strain AVO1, stronger effect = lower value
[82] = locus YOL136C, strain PFK27, stronger effect = lower value
[83] = locus YOR061W, strain CKA2, stronger effect = lower value
[84] = locus YOR119C, strain RIO1, stronger effect = lower value
[85] = locus YOR329C, strain SCD5, stronger effect = lower value
[86] = locus YPL031C, strain PHO85, stronger effect = lower value
[87] = locus YPL153C, strain RAD53, stronger effect = lower value
[88] = locus YPL204W, strain HRR25, stronger effect = lower value
[89] = locus YPL209C, strain IPL1, stronger effect = lower value
[90] = locus YPR025C, strain CCL1, stronger effect = lower value
[91] = locus YPR106W, strain ISR1, stronger effect = lower value
[92] = locus YPR111W, strain DBF20, stronger effect = lower value
[93] = strain NNK1, stronger effect = lower value
[94] = strain TSCII, stronger effect = lower value

Measured: normalized growth

CC1CN=C(NC2CCCCC2)S1 (stereo unspecified)
inactive: [1] 0.987 | [2] 1 | [3] 0.977 | locus YDL134C, strain PPH21, stronger effect = lower value 1.01 | [4] 0.947 | [5] 1.01 | [6] 0.998 | [7] 0.997 | [8] 1.02 | locus YJL187C, strain SWE1, stronger effect = lower value 1.01 | [9] 0.982 | [10] 0.998 | [11] 1.05 | [12] 0.988 | [13] 1.02 | [14] 1.04 | [15] 1 | [16] 1.01 | [17] 0.93 | [18] 1.01 | [19] 1.02 | [20] 0.99 | [21] 1 | [22] 1.01 | [23] 0.874 | [24] 1.01 | [25] 1.01

C[N+]1(C)C2CCC1CC(OC(=O)C(CO)c1ccccc1)C2 (stereo unspecified)
inactive: locus YAL040C, strain CLN3, stronger effect = lower value 1.04 and 1.01 | locus YCL061C, strain MRC1 (second series), stronger effect = lower value 1 | locus YDR363W, strain ESC2, stronger effect = lower value 0.993 | locus YER002W, strain NOP16, stronger effect = lower value 1 and 0.996 | [6] 1.02 | [7] 0.972 | [26] 0.976 | [27] 1 | [28] 0.917 | [10] 1 | [29] 0.989 | locus YNL128W, strain TEP1, stronger effect = lower value 1.01 | [18] 1.01 | locus YNL175C, strain NOP13, stronger effect = lower value 1.01 | [30] 0.929 | locus YNL197C, strain WHI3, stronger effect = lower value 1.02 and 1.01 | locus YNL224C, strain SQS1, stronger effect = lower value 1.01 and 0.997 | [20] 1.03 and 1.02 | locus YOR083W, strain WHI5 (second series), stronger effect = lower value 1.02 | [31] 0.968 | [32] 0.957

COc1cc(C2SCCS2)cc(Br)c1OC(=O)NC(=O)c1c(Cl)cccc1Cl
inactive: [33] 0.965 | [34] 0.955 | [35] 0.968 | [36] 0.954 | [37] 0.956 | [38] 0.958 | [39] 0.962 | [3] 0.952 | [40] 0.953 | [41] 0.962 | [42] 0.953 | [43] 0.966 | [44] 0.955 | [45] 0.937 | [46] 0.939 | [47] 0.936 | [48] 0.936 | [49] 0.956 | [50] 0.974 | [51] 0.948 | [52] 0.966 | [53] 0.968 | [54] 0.936 | [55] 0.988 | [56] 0.919 | [26] 0.985 | [57] 1.06 | [58] 0.987 | [59] 0.963 | [27] 0.958 | [60] 0.916 | [61] 0.909 | [62] 0.966 | [63] 0.926 | [28] 1.02 | [64] 0.951 | [65] 0.943 | [66] 0.957 | [67] 0.974 | [68] 0.974 | [29] 1 | [69] 0.942 | [70] 0.905 | [71] 0.962 | [72] 0.962 | [73] 0.954 | [74] 0.966 | [75] 0.967 | [76] 0.942 | [77] 0.951 | [30] 0.997 | [78] 0.964 | [79] 0.975 | [80] 0.937 | [81] 0.96 | [82] 0.937 | [83] 0.934 | [84] 0.994 | [31] 0.993 | [85] 0.956 | [86] 0.905 | [87] 0.941 | [88] 0.876 | [89] 0.963 | [32] 1.07 | [90] 0.966 | [91] 0.957 | [92] 0.933 | [93] 0.957 | [94] 0.958
active: [7] 1.15 [resistant]

CC(C)c1cccc(C(C)C)c1OC(=O)NC(=O)c1c(Cl)cccc1Cl
inactive: [33] 0.98 | [34] 0.984 | [35] 0.983 | [36] 0.989 | [37] 0.985 | [38] 0.985 | [39] 0.989 | [3] 0.971 | [40] 0.985 | [41] 0.985 | [42] 0.974 | [43] 0.978 | [44] 0.977 | [45] 0.975 | [46] 0.982 | [47] 0.942 | [48] 0.983 | [49] 0.99 | [50] 0.979 | [51] 0.982 | [52] 0.969 | [53] 0.988 | [54] 0.979 | [55] 1.01 | [56] 0.992 | [7] 0.966 | [26] 0.911 | [57] 1.04 | [58] 0.945 | [59] 0.988 | [27] 0.956 | [60] 0.928 | [61] 0.957 | [62] 0.985 | [63] 0.945 | [28] 1.03 | [64] 0.986 | [65] 0.966 | [66] 0.956 | [67] 0.99 | [68] 1.01 | [29] 0.866 | [69] 0.96 | [70] 0.962 | [71] 0.972 | [72] 0.986 | [73] 0.98 | [74] 0.986 | [75] 0.982 | [76] 0.957 | [77] 0.976 | [30] 0.979 | [78] 0.98 | [79] 0.987 | [80] 0.958 | [81] 0.985 | [82] 0.945 | [83] 0.972 | [84] 1.04 | [31] 0.945 | [85] 0.971 | [86] 0.954 | [87] 0.984 | [88] 0.943 | [89] 0.991 | [32] 0.919 | [90] 0.982 | [91] 0.978 | [92] 0.96 | [93] 0.962 | [94] 0.978

COC(=O)C(Cc1c[nH]c2ccccc12)NC(=O)c1c(Cl)cccc1Cl (stereo unspecified)
inactive: [1] 1 | [2] 0.992 | [3] 0.993 | [4] 0.993 | [5] 1.01 | [6] 0.994 | [7] 0.97 | [8] 0.985 | [9] 1 | [10] 0.994 | [11] 0.996 | [12] 1.01 | [13] 0.981 | [14] 1 | [15] 1 | [16] 1 | [17] 0.994 | locus YMR307W, strain GAS1, stronger effect = lower value 0.915 | [18] 0.993 | [19] 1 | [20] 0.99 | [21] 0.999 | [22] 0.937 | [23] 0.988 | [24] 0.999 | [25] 0.963
